Out of some 300,000 compounds screened, about 3,300 (1.1%) were called active. Roughly 6% stayed inconclusive and do not appear here.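 How the source made its calls: active means more than half of the replicate wells show a fall in the fluorescence ratio signal beyond about 16% (limit read from the data, passing the limit was not always enough); inconclusive means exactly half of the replicate wells pass the set limit; inactive means fewer than half of replicates pass the limit.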 Many of the other results were omitted from the sample, so actives are more common in it than they were.
test system: Ran GTPase (GTP-bound) - importin-beta complex; assay: inhibitors of RanGTP-importin-beta interaction, primary screen, biochemical, FRET, CFP-Ran, YFP-importin-beta, homogeneous (AID 2216); conditions: cell-free CFP-Ran/YFP-importin-beta FRET ratio; active compounds read high; concentration not given here;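 further: 0% = DMSO wells and 100% = Ran loaded with GDP instead of GTP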

Row | Structure (SMILES) | inhibition
1 | CCOC(=O)C(O)(c1ccc(NC(=O)c2ccco2)c(OC)c1)C(F)(F)F (stereo not given) | -1.67% (inactive)
2 | CC[C@H]1CC2CN3CCc4c([nH]c5ccccc45)C(C(=O)OC)(C2)C13 (stereo not given in full) | -1.66% (inactive)
3 | COC(=O)C1=C(c2ccccc2)C[C@@H]2CC[C@H]1N2C(=O)NCc1ccco1 | 1.27% (inactive)
4 | COc1cc(Cn2c(N)c(C(=O)NCc3ccco3)c3nc4ccccc4nc32)cc(OC)c1OC | 54% (active)
5 | C/C(=N/O)c1ccc2ccc3ccccc3c2c1 | 4.2% (inactive)

— PubChem BioAssay AID2216 (Broad Institute, 2009)
